Reference: PubChem BioAssay AID1159580 (chemical genetic matrix, 2015)
The campaign covered roughly 5,500 compounds. About 2,000 (36%) were called active. Not shown: some 18% with an inconclusive outcome. Rule as the data show it: active = normalized growth mostly below about 0.91 (no sharp cut-off); inconclusive = no clear call, values can overlap the other calls; inactive = mostly above about 0.92. This is one part of the list.

Assay: chemical genetic growth profiling, strain panel (AID 1159580);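 also: tested at 20 µM; growth read once vehicle control cultures reached saturation at 30 °C; 1 = growth at the plate median or of vehicle wells; lower values mean less growth of the strain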
Conditions: S. cerevisiae deletion strains, growth OD

Measured: normalized growth

O=c1cc(O)cc(/C=C/c2ccc(O)c(O)c2)o1
inactive: locus YAL013W, strain DEP1, stronger effect = lower value 0.981 | locus YAL040C, strain CLN3, stronger effect = lower value 0.986 | locus YCL061C, strain MRC1 (second series), stronger effect = lower value 0.988 | locus YDR150W, strain NUM1, stronger effect = lower value 0.978 | locus YDR363W, strain ESC2, stronger effect = lower value 0.995 | locus YER002W, strain NOP16, stronger effect = lower value 0.999 | locus YGR078C, strain PAC10, stronger effect = lower value 0.985 | locus YGR229C, strain SMI1, stronger effect = lower value 0.966 | locus YJR075W, strain HOC1, stronger effect = lower value 0.988 | locus YMR263W, strain SAP30, stronger effect = lower value 1 | locus YMR307W, strain GAS1, stronger effect = lower value 1.01 | locus YNL175C, strain NOP13, stronger effect = lower value 0.988 | locus YNL197C, strain WHI3, stronger effect = lower value 0.986 | locus YNL224C, strain SQS1, stronger effect = lower value 1.02 | locus YOR083W, strain WHI5 (second series), stronger effect = lower value 0.975 | locus YPL055C, strain LGE1, stronger effect = lower value 0.978
